Structures are written as SMILES. Records with an inconclusive call do not appear. Calls of active or inactive are those of the source. Calls come from the whole dose curve; as a rule, active = well fitted inhibition curve with a large enough effect; inconclusive = small, poorly fitted or top-dose-only effect; inactive = flat fitted curve, though single readings scatter.
% is set by controls: 0 for no effect and ±100 for the full control effect; potency is the fitted concentration of half-maximal effect.

The test has as its system KB-3-1. As to the kind of experiment: Cytotoxic Profiling of Annotated Libraries Using Quantitative High-Throughput Screening (AID 1296008). Note: nearly all actives have a fitted effect of over 60% in size. Conditions: Five cell lines viability, CellTiter-Glo ATP luminescence, 48-72 h; max response: hits give low values. An outline of the steps:
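Cells exposed to compounds for 48 or 72 hr at 37 degrees Celsius. Viability read as ATP-coupled luminescence with CellTiter-Glo after 10 min at room temperature.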
(In general: ATP-based viability assays read luminescence as a measure of living cells.)
Take `CNC12CC3C[C@@](C)(C1)C[C@](C)(C3)C2`: the outcome was inactive.
Regarding `CN(C)c1nc(NC2CCC(NC(=O)c3ccc(F)c(F)c3)CC2)nc2ccccc12` (stereo unspecified), the Potency was 23.1 µM (active).
As for `Nc1nc(Nc2ccc(S(N)(=O)=O)cc2)n(C(=S)Nc2c(F)cccc2F)n1`, the Potency is 1.3 µM (active).
Consider `CC1(C)CC(=O)C2=C(C1)NC(=S)NC2c1cccc(O)c1` (stereo unspecified), for which the Potency is 0.82 µM (active).
As to `CCc1cccc(CC)c1NC(=O)c1nn(C)c2c1CCc1cnc(Nc3ccc(C(=O)NC4CCN(C)CC4)cc3OC(F)(F)F)nc1-2`, the Potency was 5.63 µM (active).
Consider `CCCN1CCC(c2cccc(S(C)(=O)=O)c2)CC1`, for which the max response is -3.93% (inactive).
